Results on four molecules are retold here after PubChem BioAssay (EPA / NIEHS).

Read-out in test [1]: Macrophage colony-stimulating factor (MCSF), CSF1 (gene 1435)
Description: BSK_hDFCGF_MCSF: BioMAP Diversity Plus: hDFCGF Assay for Macrophage colony-stimulating factor (MCSF) Biomarker Activity (AID 2283060). To be noted: primary human foreskin fibroblasts; actives raise or lower the signal. A digest of the protocol: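 M-CSF levels read by ELISA at 24 h post-dosing in human skin fibroblasts. Parallel cultures stained with SRB assessed cytotoxicity at the same time point; response fitted in both directions against the DMSO baseline.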

Test [2] is described as follows: BSK_hDFCGF_SRB: Viability Assessment in the BioMAP Diversity Plus: hDFCGF Assay (AID 2283061).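 Also: cells exposed to compound for 24 h before the read.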 To be noted: primary human foreskin fibroblasts. A digest of the protocol:
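Viability was read as total protein: after 10% TCA fixation, wells were stained with 0.1% sulforhodamine B and read at 560 nm. Primary human foreskin fibroblasts were dosed for 24 h, with bidirectional fitting versus DMSO.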

Read-out in test [3]: TIMP metallopeptidase inhibitor 1 (TIMP1), TIMP1 (gene 7076)
Description: BSK_hDFCGF_TIMP1: BioMAP Diversity Plus: hDFCGF Assay for TIMP metallopeptidase inhibitor 1 (TIMP1) Biomarker Activity (AID 2283062). To be noted: primary human foreskin fibroblasts; actives raise or lower the signal. The essentials:
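TIMP-1 measured by ELISA 24 h after chemical dosing of primary human skin fibroblasts, with gain or loss fitted relative to DMSO. Parallel SRB staining (560 nm) monitored overt cytotoxicity.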

Read-out in test [4]: Monokine induced gamma interferon (MIG), CXCL9 (gene 4283)
Description: BSK_hDFCGF_MIG: BioMAP Diversity Plus: hDFCGF Assay for Monokine induced gamma interferon (MIG) Biomarker Activity (AID 2283063). To be noted: primary human foreskin fibroblasts; actives raise or lower the signal. A digest of the protocol:
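Human primary foreskin fibroblasts in the hDFCGF system, exposed to test chemical for 24 h; MIG measured by ELISA. Bidirectional curve fitting against DMSO negative control as activity baseline.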

Read-out in test [5]: Matrix Metallopeptidase 1 (MMP1), MMP1 (gene 4312)
Description: BSK_hDFCGF_MMP1: BioMAP Diversity Plus: hDFCGF Assay for Matrix Metallopeptidase 1 (MMP1) Biomarker Activity (AID 2283064). To be noted: primary human foreskin fibroblasts; actives raise or lower the signal. The essentials: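 Primary human foreskin fibroblasts exposed to chemicals for 24 h; MMP1 measured by ELISA. Cytotoxicity tracked by SRB staining in parallel cultures; bidirectional fit relative to DMSO.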

Read-out in test [6]: Vascular cell adhesion molecule 1 (VCAM1), VCAM1 (gene 7412)
Description: BSK_hDFCGF_VCAM1: BioMAP Diversity Plus: hDFCGF Assay for Vascular cell adhesion molecule 1 (VCAM1) Biomarker Activity (AID 2283065). To be noted: primary human foreskin fibroblasts; actives raise or lower the signal. The essentials:
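ELISA readout of VCAM-1 on human dermal fibroblast primary cultures, 24 h after chemical exposure. Gain or loss of signal fitted in both directions against DMSO baseline.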

Read-out in test [7]: Plasminogen activator inhibitor-1 (PAI1), SERPINE1 (gene 5054)
Description: BSK_hDFCGF_PAI1: BioMAP Diversity Plus: hDFCGF Assay for Plasminogen activator inhibitor-1 (PAI1) Biomarker Activity (AID 2283066). To be noted: primary human foreskin fibroblasts; actives raise or lower the signal. The essentials:
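Primary dermal fibroblasts (human foreskin), hDFCGF system; compound 24 h; PAI-1 by ELISA; bidirectional fit vs DMSO control.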

Read-out in test [8]: Intercellular Adhesion Molecule 1 (ICAM1), ICAM1 (gene 3383)
Description: BSK_KF3CT_ICAM1: BioMAP Diversity Plus: KF3CT Assay for Intercellular Adhesion Molecule 1 (ICAM1) Biomarker Activity (AID 2283067). To be noted: primary human keratinocytes with fibroblasts; actives raise or lower the signal. A digest of the protocol:
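Cell-surface ICAM-1 was measured by ELISA 24 h after dosing primary human skin keratinocytes co-cultured with fibroblasts. Parallel SRB staining tracked overt cytotoxicity. Gain or loss of signal was fitted relative to DMSO.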

Read-out in test [9]: Interferon-gamma inducible Protein 10 (IP10), CXCL10 (gene 3627)
Description: BSK_KF3CT_IP10: BioMAP Diversity Plus: KF3CT Assay for Interferon-gamma inducible Protein 10 (IP10) Biomarker Activity (AID 2283068). To be noted: primary human keratinocytes with fibroblasts; actives raise or lower the signal. The essentials:
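Human keratinocyte plus foreskin fibroblast primary co-culture exposed to test chemical for 24 h; IP-10 measured by ELISA. Concentration-response fitted bidirectionally against DMSO control as baseline.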

The nature of test [10]: BSK_KF3CT_SRB: Viability Assessment in the BioMAP Diversity Plus: KF3CT Assay (AID 2283069).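 Also: total protein by sulforhodamine B staining as a cytotoxicity measure; read 24 h after compound addition.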 To be noted: primary human keratinocytes with fibroblasts. A digest of the protocol:
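Human keratinocyte and foreskin fibroblast co-culture exposed to chemical for 24 h. Total protein measured in parallel cultures by 0.1% sulforhodamine B staining after 10% TCA fixation, read at 560 nm; bidirectional fit relative to DMSO.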

Read-out in test [11]: Interleukin-1 alpha (IL1a), IL1A (gene 3552)
Description: BSK_KF3CT_IL1a: BioMAP Diversity Plus: KF3CT Assay for Interleukin-1 alpha (IL1a) Biomarker Activity (AID 2283070). To be noted: primary human keratinocytes with fibroblasts; actives raise or lower the signal. The essentials:
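Primary human keratinocyte plus foreskin fibroblast co-culture, dosed and measured at 24 h in 96-well plates. IL-1a level quantified by ELISA; bidirectional fit relative to DMSO.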

Read-out in test [12]: TIMP metallopeptidase inhibitor 2 (TIMP2), TIMP2 (gene 7077)
Description: BSK_KF3CT_TIMP2: BioMAP Diversity Plus: KF3CT Assay for TIMP metallopeptidase inhibitor 2 (TIMP2) Biomarker Activity (AID 2283071). To be noted: primary human keratinocytes with fibroblasts; actives raise or lower the signal. The essentials: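 Cells: human keratinocytes co-cultured with foreskin fibroblasts. Treat with chemical, 24 h. Measure TIMP-2 by ELISA; fit curves bidirectionally vs DMSO baseline.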

Read-out in test [13]: C-C motif chemokine 2 (Homo sapiens) (UniProt P13500)
Description: BSK_KF3CT_MCP1: BioMAP Diversity Plus: KF3CT Assay for Monocyte Chemoattractant Protein 1 (MCP1/CCL2) Biomarker Activity (AID 2283073). To be noted: primary human keratinocytes with fibroblasts; actives raise or lower the signal. The essentials:
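ELISA read-out of MCP-1, 24 h post-dose, in primary human skin keratinocytes co-cultured with fibroblasts. Parallel SRB staining monitors cytotoxicity; changes fitted both directions relative to DMSO.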

Read-out in test [14]: urokinase plasminogen activator (uPA), PLAU (gene 5328)
Description: BSK_KF3CT_uPA: BioMAP Diversity Plus: KF3CT Assay for urokinase plasminogen activator (uPA) Biomarker Activity (AID 2283075). To be noted: primary human keratinocytes with fibroblasts; actives raise or lower the signal. A digest of the protocol: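 Primary human keratinocyte/foreskin fibroblast co-culture exposed to chemical; uPA measured by ELISA at 24 h. Bidirectional fit versus DMSO, with parallel SRB total-protein staining for cytotoxicity.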

Read-out in the next test: CD40, CD40 (gene 958)
Description: BSK_LPS_CD40: BioMAP Diversity Plus: LPS Assay for CD40 Biomarker Activity (AID 2283076). To be noted: primary human HUVEC with PBMC; actives raise or lower the signal. A digest of the protocol: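 In the LPS system of human endothelial cells with peripheral blood mononuclear cells, CD40 levels were read by ELISA 24 h post-treatment. Signal changes in either direction were fitted against the DMSO baseline, with parallel SRB protein staining.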

Read-out in test [15]: E-selectin (Homo sapiens) (UniProt P16581)
Description: BSK_LPS_Eselectin: BioMAP Diversity Plus: LPS Assay for Eselectin Biomarker Activity (AID 2283077). To be noted: primary human HUVEC with PBMC; actives raise or lower the signal. A digest of the protocol:
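E-selectin ELISA on LPS-stimulated endothelial cell/PBMC co-cultures, read 24 h post-treatment; gains and losses fitted against DMSO. Parallel SRB staining (0.1% SRB after 10% TCA fixation, 560 nm) flags overt cytotoxicity.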

Read-out in test [16]: Interleukin-8 (IL8), CXCL8 (gene 3576)
Description: BSK_LPS_IL8: BioMAP Diversity Plus: LPS Assay for Interleukin-8 (IL8) Biomarker Activity (AID 2283078). To be noted: primary human HUVEC with PBMC; actives raise or lower the signal. A digest of the protocol:
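ELISA read-out of IL-8 after 24 h chemical treatment of LPS-activated endothelial/PBMC human primary co-cultures. Changes either up or down relative to DMSO; overt cytotoxicity checked by sulforhodamine B staining in parallel wells.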

Test [17] in a line: BSK_LPS_SRB: Viability Assessment in the BioMAP Diversity Plus: LPS Assay (AID 2283079).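 Also: total protein by sulforhodamine B absorbance as a cytotoxicity measure; measured one day after compound addition.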 To be noted: primary human HUVEC with PBMC. A digest of the protocol:
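SRB viability endpoint: cells fixed with 10% TCA, stained with 0.1% SRB, read at 560 nm, 24 h post-dose. HUVEC/PBMC co-culture; signal change in either direction scored relative to DMSO.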

Read-out in test [18]: Interleukin-1 alpha (IL1a), IL1A (gene 3552)
Description: BSK_LPS_IL1a: BioMAP Diversity Plus: LPS Assay for Interleukin-1 alpha (IL1a) Biomarker Activity (AID 2283080). To be noted: primary human HUVEC with PBMC; actives raise or lower the signal. The essentials:
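Readout is IL-1a level by ELISA, 24 h post-dose, fitted as gain or loss relative to DMSO. System: LPS-activated human primary co-culture of vascular endothelium and peripheral blood mononuclear cells, with parallel SRB total-protein cytotoxicity.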

Read-out in test [19]: Matrix Metallopeptidase 9 (MMP9), MMP9 (gene 4318)
Description: BSK_KF3CT_MMP9: BioMAP Diversity Plus: KF3CT Assay for Matrix Metallopeptidase 9 (MMP9) Biomarker Activity (AID 2283074). To be noted: primary human keratinocytes with fibroblasts; actives raise or lower the signal. The essentials: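 Human keratinocyte and foreskin fibroblast co-culture exposed to chemicals for 24 h; MMP9 biomarker measured by ELISA, bidirectional fitting relative to DMSO; cytotoxicity tracked by SRB total protein staining in parallel cultures.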

Each structure is given as a SMILES string. The source made the active and inactive calls. The calls were made as follows: active = hit-call score of the fitted dose curve at least 0.9, where 1 is the maximum; inactive = score below 0.9.

Sequence of E-selectin (Homo sapiens) (P16581 whole entry, looked up): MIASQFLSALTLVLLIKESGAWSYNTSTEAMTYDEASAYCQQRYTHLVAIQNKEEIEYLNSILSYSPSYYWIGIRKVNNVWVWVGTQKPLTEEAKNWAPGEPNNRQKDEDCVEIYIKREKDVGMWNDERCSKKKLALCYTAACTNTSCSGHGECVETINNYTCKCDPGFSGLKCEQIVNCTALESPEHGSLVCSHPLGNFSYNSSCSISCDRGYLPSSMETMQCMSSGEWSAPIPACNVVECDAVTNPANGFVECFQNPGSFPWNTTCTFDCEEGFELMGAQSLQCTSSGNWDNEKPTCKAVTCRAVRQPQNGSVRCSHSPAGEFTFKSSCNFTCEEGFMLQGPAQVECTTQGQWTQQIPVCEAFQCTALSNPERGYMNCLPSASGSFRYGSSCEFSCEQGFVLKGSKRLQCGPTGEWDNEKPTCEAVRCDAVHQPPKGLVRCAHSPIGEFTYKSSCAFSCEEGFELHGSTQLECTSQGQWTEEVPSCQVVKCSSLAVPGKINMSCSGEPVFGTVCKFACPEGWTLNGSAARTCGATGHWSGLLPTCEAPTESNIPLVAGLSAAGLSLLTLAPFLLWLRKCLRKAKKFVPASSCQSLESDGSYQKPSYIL

Regarding `CO[Si](OC)(c1ccccc1)c1ccccc1`, the AC50 (as a rule, the midpoint of the concentration-response curve, whichever way the signal moves) is 32.5 µM (active) in [1]; 36 µM (active) in [2]; 32.6 µM (active) in test [10]; 30.9 µM (active) in test [12]; 31.6 µM (active) in [13]; 28.9 µM (active) in [14]. The outcome in test [3], in test [4], in [5], in test [6], in [7] and in test [8] was inactive. The outcome is “inactive” in [9]; “inactive” in [11]; “inactive” in the test with CD40, CD40 (gene 958); “inactive” in [15]; “inactive” in test [16]; “inactive” in test [17]. In [18], the result was inactive.

`O=C(O)C(F)(OC(F)(F)C(F)(OC(F)(F)C(F)(F)C(F)(F)F)C(F)(F)F)C(F)(F)F` (stereo unspecified): the outcome in test [1], in test [2], in [3], in test [4], in test [5] and in test [6] was inactive. The result in test [7], in [8], in test [9], in [10], in test [11] and in test [12] was inactive. For the same molecule, the outcome in [13] was “inactive”; in [19] it was “inactive”; in [14] it was “inactive”; with CD40, CD40 (gene 958) it was “inactive”; in test [15] it was “inactive”; in test [16] it was “inactive”. The result in test [17] and in test [18] was inactive.

`O=C(O)C(F)(F)C(F)(F)OC(F)(F)F`: the outcome in test [1], in [2], in test [3], in [4], in test [5] and in test [6] was inactive. Moreover, the result in test [7], in test [8], in [9], in test [10], in test [11] and in [12] was inactive. Further, the outcome in [13] is “inactive”; in test [14], “inactive”; in the test with CD40, CD40 (gene 958), “inactive”; in [15], “inactive”; in test [16], “inactive”; in test [17], “inactive”.

As to `O=S(=O)(OCCOC(F)(F)F)C(F)(F)F`, the outcome in test [1], in test [2], in test [3], in test [4], in test [5] and in [6] was inactive. The outcome in test [7], in test [8], in test [9], in test [10], in test [11] and in test [12] was inactive. Moreover, the outcome was “inactive” in [13]; “inactive” in [14]; “inactive” with CD40, CD40 (gene 958); “inactive” in [15]; “inactive” in test [16]; “inactive” in test [17]. The result in test [18] was inactive.
